Data: PubChem BioAssay (Tox21)
Results filed as inconclusive are left out. Values without a mark were called inactive. The source made the active and inactive calls. The call rests on the fitted dose curve; in most records, active means well fitted cell-killing curve with a large enough effect in the repeat runs; inconclusive means weak or mixed curves; inactive means no such curve, though single readings can be large or run the other way.
On the % scale 0 is the no-effect control and ±100 the full control effect; potency means the concentration at half of the fitted maximal effect.

Experiment: qHTS assay for identifying genotoxic compounds that show differential cytotoxicity against isogenic chicken DT40 cell lines with known DNA damage response pathways - Rad54/Ku70 mutant cell line (AID 743015); further: nearly all actives have a fitted effect of over 60% in size
Conditions: DT40 Rad54/Ku70 mutant viability, CellTiter-Glo, 40 h; series mostly up to 66.8 µM; activity change, negative = cytotoxicity: at the top concentration
In the case of Oc1ccc(Cl)c2cccnc12, the Potency is reported as 6.68 µM (active). For Cc1ccccc1S, the Potency was 38.9 µM (active). For CC(CO)CO, the “activity change, negative = cytotoxicity” value was 3.86% [at 95.1 µM]. In the case of COc1ncnc(NS(=O)(=O)c2ccc(N)cc2)c1OC, the “activity change, negative = cytotoxicity” value is reported as 0.987%. In the case of Cc1cc(C)cc(N)c1, the “activity change, negative = cytotoxicity” value is reported as -0.275% [at 95.1 µM]. In the case of C[C@@H]1CN(CCCn2c3ccccc3c3ccccc32)C[C@H](C)N1, the Potency is reported as 9.44 µM (active). With CC(C)c1nc(CN(C)C(=O)N[C@H](C(=O)N[C@@H](Cc2ccccc2)C[C@H](O)[C@H](Cc2ccccc2)NC(=O)OCc2cncs2)C(C)C)cs1 the Potency was 23.7 µM (active). For COC(=O)CCS, the “activity change, negative = cytotoxicity” value was 0.366%. With NC(=O)c1ccncc1 the “activity change, negative = cytotoxicity” value was 6.72% [at 95.1 µM]. In the case of Cc1cscn1, the “activity change, negative = cytotoxicity” value is reported as 5.34%. With C=C(C)[C@@H]1CCC2=CCC[C@@H](C)[C@]2(C)C1 the Potency was 15.4 µM (active). With CCC1CO1 (stereo not drawn) the “activity change, negative = cytotoxicity” value was 3.54%. For COc1cc(C(=O)NC2CCN(C)CC2)ccc1Nc1ncc2c(n1)N(C1CCCC1)CC(F)(F)C(=O)N2C, the Potency was 0.0056 µM (active). For O=C(OC(=O)c1ccccc1)c1ccccc1, the “activity change, negative = cytotoxicity” value was 4.64% [at 95.1 µM]. With CCC(C)COC(C)=O (stereo not drawn) the “activity change, negative = cytotoxicity” value was 8.86%. For CCCCCCCCCI, the “activity change, negative = cytotoxicity” value was -0.0644% [at 95.1 µM]. With C[C@]1(Cn2ccnn2)[C@H](C(=O)O)N2C(=O)C[C@H]2S1(=O)=O the “activity change, negative = cytotoxicity” value was 6.28%. With CC1CC(C)C(=O)C1=O (stereo not drawn) the “activity change, negative = cytotoxicity” value was -0.815%. For CCCC(=O)C(=O)O, the “activity change, negative = cytotoxicity” value was -1.93%. In the case of C1COC1, the “activity change, negative = cytotoxicity” value is reported as 3.89%. With O=C(/C=C/c1ccccc1)OCCc1ccccc1 the “activity change, negative = cytotoxicity” value was 5.42%. With Oc1cc2c(cc1O)[C@H]1c3ccc(O)c(O)c3OC[C@@]1(O)C2 the Potency was 31 µM (active). For Cc1c(C)c2c(c(C)c1OC(=O)CCC(=O)OCCO)CC[C@@](C)(CCC[C@H](C)CCC[C@H](C)CCCC(C)C)O2, the Potency was 11.9 µM (active).
